# ALDH1A1 inh = inhibitors of human aldehyde dehydrogenase 1A1. Purified ALDH1A1, NADH fluorescence, propionaldehyde substrate. P00352. Potency, µM (highest dose often 75.3 µM), for inactives: at the highest dose activity, negative = inhibition, hits mostly inhibitors. hit rate 7.3% among 220,000. AID 1030;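 note: potency is the fitted concentration of half-maximal effect; plate controls were no enzyme wells and a reference inhibitor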
# HPGD inh = HPGD (human) dehydrogenase inhibition. AID 894. hit rate 4.3% among 150,000. P15428. Potency, µM, without a hit: at the highest dose activity change, negative = inhibition, most hits filed as inhibitors. purified HPGD, NADH fluorescence kinetic, PGE2 substrate; note: potency is the fitted concentration of half-maximal effect
# Target sequence (P15428 whole entry, looked up): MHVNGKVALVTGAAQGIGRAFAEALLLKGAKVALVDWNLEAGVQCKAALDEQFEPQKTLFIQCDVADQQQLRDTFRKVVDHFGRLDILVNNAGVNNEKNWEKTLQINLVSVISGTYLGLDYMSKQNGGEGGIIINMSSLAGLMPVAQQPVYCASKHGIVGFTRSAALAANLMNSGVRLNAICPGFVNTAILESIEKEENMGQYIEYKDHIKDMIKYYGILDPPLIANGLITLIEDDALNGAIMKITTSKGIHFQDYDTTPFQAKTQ
#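 20 nM HPGD preincubated 15 min at room temperature with compound in 50 mM Tris-HCl pH 8, 0.01% Tween 20. Started with 1 mM NAD+ and 30 uM prostaglandin E2; NADH fluorescence (360/450 nm) read 5 times over 30-s intervals, last minus first.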
# KinaseGlo FLuc = counter-screen: inhibitors of Kinase-Glo firefly luciferase; Q27757; Kinase-Glo luciferase, ATP luminescence, 8 min; Potency, µM (highest dose often 38.3 µM), inactives show at the highest dose activity change, negative = inhibition, hits mostly inhibitors; hit rate 0.28% among 200,000; AID 1379; active = well fitted inhibition curve with a large enough effect; inconclusive = small, poorly fitted or top-dose-only effect; note: potency is the fitted concentration of half-maximal effect; nearly all actives have a fitted effect of over 60% in size
#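 Kinase-Glo luciferase light output from ATP and luciferin was measured with 10 uM ATP, within the enzyme's linear range. Buffer: 50 mM imidazole pH 7.2, 50 mM KCl, 7 mM MgCl2, 0.01% Tween 20, 0.05% BSA; luminescence read after 8 min at ambient temperature.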
# PNC assembly inh = perinucleolar compartment assembly inhibition | PC3M PTB-GFP, PNC prevalence imaging, 16 h; stronger effect = lower value | activity change (PNC), negative = inhibition, % at 10 µM | hit rate 3.1% among 140,000 | AID 2417;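 active = readout at or below -70, meaning at least 70% loss of cells showing the perinucleolar compartment, a nuclear body marking cancer cells; inconclusive = readout between -30 and a set limit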;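 note: plate controls were DMSO wells for no effect and camptothecin positive control wells for full effect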
#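 Read-out is percentage of cells bearing a perinucleolar compartment, from automated 20x imaging of fixed, Hoechst-stained PC3M PTB-GFP cells. Cells were seeded 4 h, then exposed 16 h to compound (23 nl of library stock) in duplicate plates.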
# IMPase cell inh = IMPase inhibition in cells; CHO-M1 cells, IP1 accumulation, HTRF TR-FRET ratio; inhibition (IP1 accumulation), % at 46.1 µM; P97697; 120,000 tested, under 10 active; active = well fitted curve in the direction sought with a large enough effect in the signal ratio, not every such curve was filed as active; inconclusive = small, poorly fitted or top-dose-only effect, or a change in a side signal; inactive = no such curve, though single readings can be large or run the other way; the % refers to the signal ratio;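 note: cells stimulated with carbachol in lithium chloride buffer; plate controls were DMSO basal wells for no effect and reference inhibitor wells for full effect; higher means more IMPase inhibition seen as more IP1 and lower FRET ratio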
# Target sequence (P97697 whole entry, looked up): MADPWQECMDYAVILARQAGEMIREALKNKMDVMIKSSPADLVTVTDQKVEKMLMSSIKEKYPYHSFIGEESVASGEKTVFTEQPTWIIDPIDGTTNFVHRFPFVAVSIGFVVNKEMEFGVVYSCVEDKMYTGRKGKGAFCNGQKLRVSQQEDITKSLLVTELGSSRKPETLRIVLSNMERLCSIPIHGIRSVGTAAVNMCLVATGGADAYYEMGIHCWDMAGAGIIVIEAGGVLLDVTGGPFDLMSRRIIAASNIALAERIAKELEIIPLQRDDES
#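 CHO-M1 cells (CHO stably expressing M1 receptor), compound up to 46 uM final, stimulated with carbachol (50 uM as added) in buffer with 50mM LiCl, pH 7.4, 30 min at 37C. Cytosolic IP1 read by TR-FRET; AC50 from Hill fits.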
# LMNA splice mod = LMNA splicing modulation. HeLa LMNA splicing GFP/RFP minigene ratio, 48 h. AID 1487. hit rate 0.01% among 200,000. Potency, µM (highest dose often 46.1 µM), for the others: at the top dose ratio change, negative = inhibition, most hits filed as inhibitors; active = well fitted inhibition curve with a large enough effect in the signal ratio, with a control signal flat, not every such curve was filed as active; inconclusive = small, poorly fitted or top-dose-only effect, or effect the other way, or a change in a side signal; the % refers to the signal ratio; note: potency is the fitted concentration of half-maximal effect
#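 S3 HeLa cells stably expressing lamin A-EGFP splicing minigene plus DsRed2, 600 cells/well, 48 h compound exposure at 37C. Laser-scanning cytometry; analysed as GFP (500-530 nm)/RFP (575-640 nm) total intensity ratio; 0.5% DMSO vehicle.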
# The depositor's hits bear a star; u = inconclusive; x = no result shown; ! = not confirmed by another sample; [ ] = remark or other dose. Hits are enriched below; roughly 10% of the tested compounds scored in any of these assays. Unless noted, calls come from the whole dose curve; as a rule, active = well fitted inhibition curve with a large enough effect (not every such curve was filed as active); inconclusive = small, poorly fitted or top-dose-only effect, or another doubt; inactive = no such curve, though single readings can be large or run the other way. Unless noted, % is set by controls: 0 for no effect and ±100 for the full control effect.
SMILES,ALDH1A1 inh,HPGD inh,KinaseGlo FLuc,PNC assembly inh,IMPase cell inh,LMNA splice mod
COc1ccc(-c2cc(C(F)(F)F)n3nc(C(=O)Nc4ccccc4SC)cc3n2)cc1OC,x,x,x,x,5.7,x
C[C@@H](c1ccccc1)N1C(=O)[C@H]2[C@@H]3[C@H](O)[C@H](O)CC(=O)[C@H]3CC[C@H]2C1=O,-0.4%[13.5 µM],x,x,x,x,x
CCC(=O)Nc1ccc2nc(SCC(=O)N3CCCC3)sc2c1,u,15.8µM*,4.7%,-1.1,-17.3,-14.4%
Cc1cc(=O)[nH]c2nnc(SCC(=O)Nc3ccc(OC(F)(F)F)cc3)n12,x,x,x,x,x,14.4%[46 µM]
O=C(/C=C/Nc1ccc(F)c(F)c1)c1ccc(Br)cc1,-4.1%,-13.1%,-2.0%,-29.3,x,-0.4%
Cc1ccccc1NC(=S)NNc1ncc(C(F)(F)F)cc1Cl,10µM*,-12.7%,15.7%,-6.4,0.2,u
O=C(C1=C(O)C(=O)N(c2ncccn2)C1c1ccc(Cl)c(Cl)c1)c1ccco1 (stereo not given),7.94µM*,u,4.6%,u,7.8,25.4%
C=CCCCCCCCCCCCc1ccco1,u,0.794µM*,-0.2%,x,x,20.4%
O=c1c(/C=N/O)c(Nc2ccccc2)nc2ccccn12,u,0.562µM*,5.0%,10.1,4.1,4.8%
CCOc1ccc(NC(=O)C2CC(=O)N(c3ccc(C(C)C)cc3)C2)cc1 (stereo not given),x,x,x,x,6.0,x
CCCCCSc1ncnc2c1sc1nc(N3CCOCC3)c3c(c12)CCCC3,x,x,x,x,2.1,x
Cc1ccc(C(=O)O[C@@H](C(=O)O)[C@@H](OC(=O)c2ccc(C)cc2)C(=O)O)cc1 (tested in a mixture with another compound),x,x,x,x,5.5,x
O=c1[nH]c2c(s1)C(c1ccc(O)cc1)C1C3CCC(C3)C1S2 (stereo not given),11.2µM*,u,-0.6%,u,-11.0,9.3%
COCCN(Cc1cc2cc(C)cc(C)c2nc1Cl)C(=O)Nc1ccccc1,-5.2%,-10.2%,3.5%,60.5,14.2,u
CCOc1ccc(N2C(=O)CC(NCCNc3ccc([N+](=O)[O-])cn3)C2=O)cc1 (stereo not given),0.891µM*,x,0.0%,x,x,15.1%[46 µM]
O=C(CSc1ccc2ccccc2n1)NCc1ccc2c(c1)OCO2,17.8µM*,x,-1.5%,x,x,2.6%[46 µM]
C/C=C/c1ccc(OCCCN2C(=O)NC(C)(C)C2=O)c(OC)c1,14.1µM*,-12.7%,-0.1%,-125.3*,6.2,8.0%
Cc1ccc(S(=O)(=O)Oc2ccc(/C=C(/NC(=O)c3ccccc3)C(=O)Nc3ccccc3)cc2)cc1,u,u,-5.5%,27.1,-2.4,3.7%
Cc1onc(-c2ccccc2Cl)c1C(=O)NC1C(=O)N2C1SC(C)(C)C2C(=O)O (stereo not given),-12.5%,u,-4.8%,x,x,x
N#C/C(=C/c1ccc(N2CCCCC2)o1)c1cccc(F)c1,u,u,-4.5%,21.8,-0.2,-2.5%
CCOC(=O)CSc1nc2cc(C(=O)N3CCC(C(N)=O)CC3)ccc2c(=O)n1-c1ccccc1,1.9%,-27.1%,-1.0%,-13.0,5.7,4.7%
COc1ccc(NC(=O)CN2C(=O)CC(c3ccc(C)c(C)c3)=Nc3ccccc32)cc1OC,x,x,x,x,x,-6.7%[46 µM]
CC(C)(O)C(=O)NNC(=S)Nc1cccc(C(F)(F)F)c1,u,x,1.1%,x,x,u
COc1ccc(N(Cc2cc3ccc(C)cc3[nH]c2=O)C(=O)c2ccco2)cc1,u,-1.6%,-3.6%,-84.0*,5.1,u
S=c1[nH]nc(CCc2ccccc2)n1-c1ccccc1,u,15.8µM*,2.0%,7.2,x,-4.4%
SMILES,ALDH1A1 inh,HPGD inh,KinaseGlo FLuc,PNC assembly inh,IMPase cell inh,LMNA splice mod
O=C(Nc1ccccc1)N1CCCN(Cc2ccccc2F)C1,2.3%,25.1µM*,-4.0%,-16.6,-1.2,4.0%[0.0737 µM]
COCCNC(=O)COc1ccc(OCCNC[C@H](O)COc2ccccc2)cc1,1.6%,x,x,x,x,x
CN(C(Cc1ccc(OS(=O)(=O)c2cccc3cnccc23)cc1)C(=O)N1CCN(c2ccccc2)CC1)S(=O)(=O)c1cccc2cnccc12 (stereo not given),14.1µM*!,x,x,x,x,x
O=C(COc1ccc(Br)cc1)OCc1nnc(-c2ccccc2)o1,-11.4%,28.2µM*,-7.1%,17.8,-1.9,2.2%
CC(=O)CC1(O)C(=O)N(Cc2ccccc2)c2ccccc21 (stereo not given),u,-4.3%,-0.1%,58.7,5.3,9.5%
C/C(=N\NC(=O)c1ccc(-c2ccccc2)cc1)c1cccc(N)c1,22.4µM*,x,-1.7%,x,x,-6.5%[46 µM]
O=c1[nH]c2ccc(Cl)cc2c(-c2ccccc2)c1SC(=S)N1CCOCC1,8.91µM*,20µM*,16.7%,0.0,5.1,12.5%
CCCC(=O)c1cc(O)c(O)cc1O,u,6.31µM*,x,x,x,x
CN(C)S(=O)(=O)c1cccc(NC(=S)N/N=C/C(c2ccccc2)c2ccccc2)c1,10µM*,17.8µM*,-1.0%,8.7,x,-9.9%
CC(=O)N1CCN(c2ccc(NCc3ccc(C)cc3)cc2)CC1,u,0.1%,-7.5%,u,6.5,u
CCOC(=O)c1ccccc1NC(=O)Cn1ncc2c([nH]c3ccccc32)c1=O,x,x,x,x,x,9.2%[46 µM]
CCn1c2ccccc2c2nnc(SCC(=O)N3CC(C)OC(C)C3)nc21 (stereo not given),20µM*,14.1µM*,-3.3%,28.0,-5.3,-12.6%
Cc1nn(-c2ccccc2)c(C)c1/C=N/n1c(-c2ccncc2)n[nH]c1=S,22.4µM*,x,-2.6%,x,x,u
O=C(NCCCN=C1NS(=O)(=O)c2ccccc21)c1ccc(S(=O)(=O)N2CCCCC2)cc1,14.1µM*,-18.7%,14.8%,u,2.4,u
CC1(C)Cc2nc3nc(SCC(=O)NCCc4ccccc4)n(-c4ccccc4)c(=O)c3cc2CO1,2.51µM*,-14.1%,-1.7%,36.4,4.4,10.5%
CCOc1ccc(NC(=O)COC(=O)c2c(OC)cccc2OC)cc1,28.2µM*,-25.8%,0.8%,u,x,1.5%
COc1cc(/C=C/C(=O)N2CCCc3ccccc32)cc(OC)c1OC,14.1µM*,-10.0%,0.3%,15.4,x,u
Cc1noc(C)c1-c1nc(NCc2cccs2)c2ccccc2n1,8.7%,x,x,x,x,-5.3%
Cc1snc(SCC(=O)c2ccc([N+](=O)[O-])cc2)c1C#N,2.82µM*,x,3.1%,x,x,x
CCCCC1CCC(CCCC(C)CCC(=O)O)CC1 (stereo not given),x,x,x,x,4.5,x
S=C(Nc1cccnc1)Nc1ccccc1Br,15.6%,x,-1.5%,x,x,u
O=S(=O)(c1ccc(NC2CCCc3ccccc32)nc1)N1CCOCC1 (stereo not given),-0.9%,-5.8%,-1.0%,-7.5,6.2,u

# Compound activity deposited in PubChem BioAssay by National Center for Advancing Translational Sciences (NCATS).
